We go through 7 molecules from PubChem BioAssay.

The source made the active and inactive calls.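 How the source made its calls, unless noted: active means percent response above 42, roughly 3 SD of non-fluorescent test compounds; inactive means the rest.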

The term inhibition denotes the relative decrease from the control value, in per cent.

A short description of assay [1]: RPL19A-GFP modulators, yeast TOR pathway, confirmation, cell-based, S. cerevisiae, flow cytometry, cherry picks, mother/daughter gates (AID 2270;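 active means GFP response below 50% of the DMSO control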). The note with it: S. cerevisiae RPL19A-GFP strain, 3 h, at 10 µM, stronger effect = lower value, 100 = same GFP as DMSO wells. A general note: Flow cytometry measures light scatter and fluorescence of single cells or particles in a stream.

Assay [2] is described as follows: LAP4-GFP expression modulators in yeast, confirmation, cell-based, cherry picks, flow cytometry, mother/daughter gates (AID 2271;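 active means GFP response above 150% of the DMSO control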;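 further: ratio of sample to DMSO plate mean so 100% equals DMSO level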). As to conditions: S. cerevisiae LAP4-GFP strain, 3 h, at 10 µM, stronger effect = higher value, 100 means same as DMSO control.
A short description of assay [3]: modulators of MEP2-GFP levels in yeast, confirmation, S. cerevisiae, flow cytometry GFP, cherry picks (AID 2272;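 active means GFP response above 150% of the DMSO control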;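 further: ratio of well signal to plate DMSO mean so 100% equals DMSO level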). As to conditions: S. cerevisiae MEP2-GFP strain, 3 h, at 10 µM, stronger effect = higher value.
The nature of assay [4]: AGP1-GFP expression modulators, hit retest, confirmation, cell-based, flow cytometry, S. cerevisiae, cherry picks (AID 2273;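 active means GFP response above 150% of the DMSO level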;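 further: median GFP channel fluorescence over the whole cell population gate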). The note with it: S. cerevisiae AGP1-GFP strain, 3 h, at 10 µM.
A short description of assay [5]: modulators of CIT2-GFP expression in yeast, confirmation, S. cerevisiae, GFP fusion, cherry picks, mother/daughter gates (AID 2274;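 active means GFP response above 150% of the DMSO level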). As to conditions: S. cerevisiae CIT2-GFP strain, flow cytometry, 3 h; at 10 µM; stronger effect = higher value.
Assay [6] is described as follows: inhibitors of CD8+ T cell-vesicle binding, pilot screen, LFA-1/ICAM-1 modulator project, MLPCN validation set, flow cytometry (AID 2523;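 active means response below a set limit, under 55% cells CD8-positive and vesicle-bound, and CD8 cells' 90th-percentile brightness under 279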;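 on vesicle binding response: mean PE anti-B7-1 fluorescence of CD8+ cells relative to row control; 100% = QL9-loaded vesicles with DMSO vehicle in the same plate row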). The note with it: 2C mouse CD8+ T cells, at 7 µM, stronger effect = lower value; double positive events: measured here: CD8+/vesicle+ event percentage.
The target in assay [7] is Integrin beta-1 (Homo sapiens) + Integrin alpha-4 (Homo sapiens) (UniProt P13612+P05556). Description: inhibition of HUTS-21 binding to VLA-4, pilot screen, VLA-4 allosteric modulator project, U937 cells, HUTS-21 mAb, flow cytometry, validation set (AID 2674;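 active means inhibition above 50%, about 3 SD of the validation set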;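 further: antibody binding induced by the VLA-4 ligand LDV present at three times its Kd; 0% = LDV ligand with antibody and no compound and 100% = antibody without LDV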). As to conditions: HUTS-21 LIBS mAb binding, at 6.7 µM, stronger effect = higher value, binding induced by LDV ligand.
Assay [8] in a line: superoxide lowering in aged yeast cells, pilot screen, validation compound set (AID 2706;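 active means superoxide response below 65% of plate, a cut near 3 SD across the whole screen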;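 further: yeast exposed to compound for one week at 30 degrees C before staining; 100% = mean of all compound wells on the same plate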). The note with it: S. cerevisiae aging, superoxide DHE fluorescence; at 10 µM, stronger effect = lower value.
Assay [9] deals with Beta-adrenergic receptor kinase 1 (Homo sapiens) (UniProt P25098). Description: GRK2 binders displacing RNA aptamer, biochemical, validation, human GRK2, bead flow cytometry (AID 488806;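 active means aptamer binding inhibition above 30%, about 3 SD of noise from non-fluorescent compounds; inactive means inhibition at or below 30%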). As to conditions: bead-bound GRK2, FAM-aptamer displacement, at 10 µM, stronger effect = higher value.
Assay [10] has as its target Beta-2 adrenergic receptor (Homo sapiens) (UniProt P07550). Description: beta2AR agonists driving receptor internalization, pilot screen, cell-based, FAP fluorogen, flow cytometry, validation set (AID 504459).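 Further: agonist-driven loss of surface beta2AR via internalization measured by FAP dye flow cytometry.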 The note with it: Am2.2-beta2AR cells, FAP surface receptor flow cytometry; at 10 µM; stronger effect = higher value.
The target in assay [11] is AP-2 complex subunit beta (Homo sapiens) (UniProt P63010). The assay can be described thus: inhibitors of arrestin peptide binding to AP2, pilot screen, biochemical, validation set, GST-AP2 beads, flow cytometry (AID 504541;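 active means inhibition above 54%, about 3 SD of non-fluorescent compounds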;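 further: AP2 carries R879A mutation and is captured from E. coli lysate; bead-bound FITC arrestin peptide fluorescence measuring arrestin peptide binding to AP2; 0% = DMSO wells and 100% = excess unlabeled arrestin peptide control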). As to conditions: FITC arrestin peptide, at 10 µM, stronger effect = higher value, AP2 beta2 appendage fragment, R879A mutant.
Assay [12] can be described thus: yeast V-ATPase proton transport modulators, S. cerevisiae, pHLuorin, HTS validation (AID 504600; in the data active means response above about 15%;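 further: plate controls were DMSO for no effect and reference compound for full effect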). As to conditions: S. cerevisiae pHLuorin cytosolic pH, at 10 µM, stronger effect = higher value.
Assay [13] deals with anti-desmoglein-3 scFv antibody binding to human DSG3. The assay can be described thus: inhibitors of anti-DSG3 scFv binding to DSG3, pilot screen, biochemical, validation compound set, bead-based, flow cytometry (AID 588368;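 active means binding below the plate cutoff, the plate median minus 3 SD, with a reading above zero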;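 further: signal is the median channel fluorescence of bead-bound GFP antibody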). As to conditions: Protein G beads, DSG3-Fc, scFv-GFP binding, at 10 µM, stronger effect = lower value.
Assay [14] in a line: inhibitors of fungal efflux pumps CDR1, CDR2, MDR1, pilot screen, validation compound set, multiplex, phenotypic (AID 588506;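 active means efflux inhibition above 0.42, the validation set average plus 4 SD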;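 further: Nile Red retained in cells so higher fluorescence means more efflux inhibition; 0 = negative control wells and 1 = enniatin B 25 µM full block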). As to conditions: S. cerevisiae pump-expressing triplex, Nile Red efflux flow cytometry; at 10 µM; stronger effect = higher value; the pumps come from Candida albicans.
Assay [15] deals with ATP-binding cassette sub-family B member 6 (Homo sapiens) (UniProt Q9NP58). Description: ABCB6 transporter inhibitors, pilot screen, K562-ABCB6 cells, flow cytometry, validation set (AID 588550;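 active means inhibition above the screen-wide mean plus 3 SD, about 51%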;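 further: 0% = DMSO wells and 100% = benzethonium chloride 70 µM positive control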). The note with it: K562-ABCB6 porphyrin accumulation, 1 h, at 10 µM, stronger effect = higher value.
A short description of assay [16]: promoters of myeloid differentiation in arrested cells, primary screen, cell-based, GFP/MAC1 double positive, flow cytometry, validation set (AID 588685;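 active means differentiation response of at least 50%, scaled between solvent and reference control, from cells with both markers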;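 further: compound exposure lasts four days before antibody staining and flow analysis; 0% = DMSO wells and 100% = 5 µM fulvestrant positive control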). As to conditions: ER-HoxA9 marrow cells, stronger effect = higher value, normalized: vehicle 0, fulvestrant 100.

Chain of ATP-binding cassette sub-family B member 6 (Homo sapiens) (Q9NP58 whole entry, looked up): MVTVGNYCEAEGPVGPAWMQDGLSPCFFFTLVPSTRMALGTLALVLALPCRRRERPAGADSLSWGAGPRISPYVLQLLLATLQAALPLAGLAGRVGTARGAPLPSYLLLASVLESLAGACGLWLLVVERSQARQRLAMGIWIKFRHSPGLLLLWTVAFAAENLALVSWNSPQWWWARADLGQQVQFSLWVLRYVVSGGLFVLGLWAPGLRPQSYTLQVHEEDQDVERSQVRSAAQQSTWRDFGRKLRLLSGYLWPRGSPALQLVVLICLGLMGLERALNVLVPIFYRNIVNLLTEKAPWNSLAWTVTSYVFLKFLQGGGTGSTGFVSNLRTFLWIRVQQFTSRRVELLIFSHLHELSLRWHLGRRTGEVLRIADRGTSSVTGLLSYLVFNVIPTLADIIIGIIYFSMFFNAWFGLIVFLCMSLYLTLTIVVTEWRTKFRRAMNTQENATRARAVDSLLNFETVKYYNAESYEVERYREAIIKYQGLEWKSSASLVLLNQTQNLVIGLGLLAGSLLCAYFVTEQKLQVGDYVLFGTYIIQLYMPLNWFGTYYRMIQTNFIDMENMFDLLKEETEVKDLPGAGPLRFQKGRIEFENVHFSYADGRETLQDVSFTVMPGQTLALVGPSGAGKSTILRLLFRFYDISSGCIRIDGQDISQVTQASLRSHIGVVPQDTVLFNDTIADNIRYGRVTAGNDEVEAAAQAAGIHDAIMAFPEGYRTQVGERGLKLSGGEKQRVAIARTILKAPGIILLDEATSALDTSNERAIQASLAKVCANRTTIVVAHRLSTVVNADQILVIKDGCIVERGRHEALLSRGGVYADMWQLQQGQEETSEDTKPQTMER
Chain of Beta-2 adrenergic receptor (Homo sapiens) (P07550 whole entry, looked up): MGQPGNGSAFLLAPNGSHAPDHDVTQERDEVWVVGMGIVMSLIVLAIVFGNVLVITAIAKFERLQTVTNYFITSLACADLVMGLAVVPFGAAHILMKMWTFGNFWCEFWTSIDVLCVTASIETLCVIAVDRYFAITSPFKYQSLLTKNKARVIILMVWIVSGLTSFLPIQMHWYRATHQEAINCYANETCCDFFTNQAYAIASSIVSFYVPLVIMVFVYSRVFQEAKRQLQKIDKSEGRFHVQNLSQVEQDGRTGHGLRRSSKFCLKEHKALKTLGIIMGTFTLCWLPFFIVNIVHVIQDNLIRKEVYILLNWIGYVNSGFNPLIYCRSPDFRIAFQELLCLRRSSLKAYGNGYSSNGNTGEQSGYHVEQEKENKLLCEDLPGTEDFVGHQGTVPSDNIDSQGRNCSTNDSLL
Chain of Beta-adrenergic receptor kinase 1 (Homo sapiens) (P25098 whole entry, looked up): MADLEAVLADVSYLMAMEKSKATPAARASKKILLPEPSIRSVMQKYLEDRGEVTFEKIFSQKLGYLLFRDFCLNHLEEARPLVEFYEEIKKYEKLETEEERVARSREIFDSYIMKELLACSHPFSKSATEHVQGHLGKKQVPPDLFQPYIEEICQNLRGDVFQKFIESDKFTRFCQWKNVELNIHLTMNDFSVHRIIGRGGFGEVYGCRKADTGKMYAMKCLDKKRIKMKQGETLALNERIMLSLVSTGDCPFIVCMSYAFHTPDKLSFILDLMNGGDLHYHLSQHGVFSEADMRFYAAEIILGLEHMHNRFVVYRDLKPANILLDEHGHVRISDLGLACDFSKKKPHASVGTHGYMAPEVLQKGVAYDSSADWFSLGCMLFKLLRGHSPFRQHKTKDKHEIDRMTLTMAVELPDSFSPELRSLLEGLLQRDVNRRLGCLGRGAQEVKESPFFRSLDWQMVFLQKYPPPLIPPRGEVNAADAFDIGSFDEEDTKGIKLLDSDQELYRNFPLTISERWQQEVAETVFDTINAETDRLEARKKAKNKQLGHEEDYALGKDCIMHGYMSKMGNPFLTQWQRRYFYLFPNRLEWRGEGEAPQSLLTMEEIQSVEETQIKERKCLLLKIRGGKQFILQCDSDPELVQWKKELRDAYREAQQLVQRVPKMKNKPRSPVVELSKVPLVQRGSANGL
Chain of AP-2 complex subunit beta (Homo sapiens) (P63010 whole entry, looked up, the tested form may be a part, one chain of several): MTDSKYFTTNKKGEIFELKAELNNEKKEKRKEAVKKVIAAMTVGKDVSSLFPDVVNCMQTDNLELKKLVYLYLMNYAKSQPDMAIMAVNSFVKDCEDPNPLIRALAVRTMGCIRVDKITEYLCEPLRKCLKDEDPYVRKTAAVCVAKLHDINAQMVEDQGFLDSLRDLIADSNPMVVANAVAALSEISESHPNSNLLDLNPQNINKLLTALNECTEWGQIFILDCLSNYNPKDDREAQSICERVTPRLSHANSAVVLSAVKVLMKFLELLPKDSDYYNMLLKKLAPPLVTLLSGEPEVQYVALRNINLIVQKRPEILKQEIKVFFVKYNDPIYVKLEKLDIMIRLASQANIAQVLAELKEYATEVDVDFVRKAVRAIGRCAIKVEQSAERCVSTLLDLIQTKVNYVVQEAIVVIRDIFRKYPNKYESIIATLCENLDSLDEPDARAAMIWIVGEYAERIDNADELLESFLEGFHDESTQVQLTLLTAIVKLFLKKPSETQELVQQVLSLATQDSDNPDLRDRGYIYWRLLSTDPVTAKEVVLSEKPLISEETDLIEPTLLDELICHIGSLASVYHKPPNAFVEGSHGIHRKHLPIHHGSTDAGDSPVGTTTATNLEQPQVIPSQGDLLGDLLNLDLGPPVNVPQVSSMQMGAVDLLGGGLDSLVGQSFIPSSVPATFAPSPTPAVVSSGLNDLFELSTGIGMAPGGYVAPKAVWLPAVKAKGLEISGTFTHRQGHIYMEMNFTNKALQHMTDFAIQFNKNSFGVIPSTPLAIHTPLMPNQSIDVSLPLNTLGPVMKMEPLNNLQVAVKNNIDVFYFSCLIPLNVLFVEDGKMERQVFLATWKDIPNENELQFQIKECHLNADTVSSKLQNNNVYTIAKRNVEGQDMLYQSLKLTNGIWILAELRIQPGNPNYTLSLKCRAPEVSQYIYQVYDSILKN
Chain of Integrin beta-1 (Homo sapiens) + Integrin alpha-4 (Homo sapiens) (P05556 whole entry, looked up): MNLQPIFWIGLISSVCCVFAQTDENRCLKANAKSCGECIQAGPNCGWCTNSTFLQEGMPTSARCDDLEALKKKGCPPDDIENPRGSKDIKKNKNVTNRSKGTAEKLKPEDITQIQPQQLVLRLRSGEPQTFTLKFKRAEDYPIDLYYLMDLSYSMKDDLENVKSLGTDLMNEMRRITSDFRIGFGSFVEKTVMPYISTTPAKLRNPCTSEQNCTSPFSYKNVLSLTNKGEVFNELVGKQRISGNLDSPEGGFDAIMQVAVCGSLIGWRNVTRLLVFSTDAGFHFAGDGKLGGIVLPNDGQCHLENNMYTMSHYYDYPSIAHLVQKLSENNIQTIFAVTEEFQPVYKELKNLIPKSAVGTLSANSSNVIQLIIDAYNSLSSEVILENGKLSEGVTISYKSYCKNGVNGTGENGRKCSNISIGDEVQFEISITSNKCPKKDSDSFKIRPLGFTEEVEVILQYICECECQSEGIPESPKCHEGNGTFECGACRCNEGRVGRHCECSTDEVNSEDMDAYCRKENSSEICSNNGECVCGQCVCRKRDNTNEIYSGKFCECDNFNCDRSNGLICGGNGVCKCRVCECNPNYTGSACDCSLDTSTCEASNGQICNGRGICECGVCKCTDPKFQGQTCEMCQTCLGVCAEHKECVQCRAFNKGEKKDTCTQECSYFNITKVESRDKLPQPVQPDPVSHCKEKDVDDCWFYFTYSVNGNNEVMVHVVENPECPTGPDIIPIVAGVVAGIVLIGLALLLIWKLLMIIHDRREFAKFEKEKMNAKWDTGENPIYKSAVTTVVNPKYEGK
Chain of Integrin beta-1 (Homo sapiens) + Integrin alpha-4 (Homo sapiens) (P13612 whole entry, looked up): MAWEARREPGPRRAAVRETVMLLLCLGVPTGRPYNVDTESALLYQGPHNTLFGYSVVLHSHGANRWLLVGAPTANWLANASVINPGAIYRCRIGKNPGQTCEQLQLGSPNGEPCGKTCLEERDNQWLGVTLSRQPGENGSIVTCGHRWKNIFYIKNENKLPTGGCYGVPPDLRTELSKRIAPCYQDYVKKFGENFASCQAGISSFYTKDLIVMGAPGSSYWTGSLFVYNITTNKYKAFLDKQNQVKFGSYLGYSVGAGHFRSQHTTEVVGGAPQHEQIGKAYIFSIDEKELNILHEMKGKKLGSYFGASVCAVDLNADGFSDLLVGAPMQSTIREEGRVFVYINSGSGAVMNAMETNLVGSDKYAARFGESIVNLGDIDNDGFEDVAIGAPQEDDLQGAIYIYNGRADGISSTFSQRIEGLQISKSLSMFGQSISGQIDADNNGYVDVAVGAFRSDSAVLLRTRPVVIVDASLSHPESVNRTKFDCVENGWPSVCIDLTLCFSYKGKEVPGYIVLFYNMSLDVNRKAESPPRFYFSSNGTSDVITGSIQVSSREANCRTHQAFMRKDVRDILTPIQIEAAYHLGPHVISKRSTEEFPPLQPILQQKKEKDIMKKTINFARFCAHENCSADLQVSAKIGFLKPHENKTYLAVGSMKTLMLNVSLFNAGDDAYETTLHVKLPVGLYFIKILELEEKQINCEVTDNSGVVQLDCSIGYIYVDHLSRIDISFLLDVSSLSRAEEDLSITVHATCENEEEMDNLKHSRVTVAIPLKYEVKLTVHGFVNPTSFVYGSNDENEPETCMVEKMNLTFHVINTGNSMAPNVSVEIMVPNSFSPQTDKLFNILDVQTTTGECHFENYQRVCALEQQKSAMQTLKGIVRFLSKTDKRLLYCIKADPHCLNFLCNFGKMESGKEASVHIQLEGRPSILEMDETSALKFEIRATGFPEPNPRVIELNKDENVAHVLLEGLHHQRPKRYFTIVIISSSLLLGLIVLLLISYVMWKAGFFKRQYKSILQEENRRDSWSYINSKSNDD

`COc1ccccc1/C=C/C(=O)c1ccc(Cl)cc1`: the GFP response vs DMSO was 102% (inactive) in [1] and 97.8% (inactive) in assay [3]. Further, the GFP response relative to DMSO in [2] was 92.6% (inactive). Further, the GFP response, % of DMSO in assay [4] was 98.9% (inactive); in assay [5], 103% (inactive).
In [6], `Cc1nnc(SCC(=O)N2CCCC(C(=O)c3ccc(Cl)cc3)C2)o1` (configuration not stated) gave a double positive events of 71.9%. The vesicle binding response in assay [6] was 299% (inactive). In addition, the inhibition in assay [7] was 2.3% (inactive); in assay [11] it was -3.16% (inactive); in [15], 3% (inactive). Besides, the superoxide response (% of plate) in assay [8] is 95.6% (inactive). Moreover, the aptamer binding inhibition in [9] was 1% (inactive). For the same molecule, the response in assay [10] was -7.42% (inactive); in assay [12], 2.16% (inactive). Also, the binding (% of control) in assay [13] is 105% (inactive). The efflux inhibition (fraction of control) in assay [14] was 0.3 (inactive). For the same molecule, the differentiation response in [16] was -13.6% (inactive).
Consider `O=C(c1ccccc1F)c1cc2c(cc1[N+](=O)[O-])OCCO2`, for which the double positive events in assay [6] came to 63%. Besides, the vesicle binding response in [6] was 163% (inactive). The values for the inhibition in assay [7], in assay [11] and in assay [15] were 15% (inactive), -6.21% (inactive) and 7% (inactive), respectively. Further, in [8], the superoxide response (% of plate) was 107% (inactive). In addition, the aptamer binding inhibition in assay [9] is 3% (inactive). The response in assay [10] is 24.6% (inactive); in assay [12], 1.51% (inactive). The binding (% of control) in [13] is 105% (inactive). In addition, the efflux inhibition (fraction of control) in assay [14] was -0.19 (inactive). Moreover, the differentiation response in [16] was -1.65% (inactive).
Consider `COc1ccc(-c2c(NC(=O)c3ccco3)n(C)c3ccccc3c2=O)cc1`, for which the double positive events in assay [6] amounted to 58.6%. Besides, the vesicle binding response in [6] was 125% (inactive). Also, the results for the inhibition in assay [7], in [11] and in [15] were -1.09% (inactive), -5.24% (inactive) and -2% (inactive), respectively. The superoxide response (% of plate) in [8] is 102% (inactive). Further, in assay [9], the aptamer binding inhibition was 3% (inactive). The response was 5.47% (inactive) in [10] and -3.79% (inactive) in [12]. Moreover, in assay [13], the binding (% of control) was 99.6% (inactive). Besides, the efflux inhibition (fraction of control) in assay [14] is -0.37 (inactive). In assay [16], the differentiation response is -7.5% (inactive).
Take `COc1ccc(C(=O)Nc2ccc(OC)c([N+](=O)[O-])c2)cc1Br`: the double positive events in assay [6] turned out to be 59%. The vesicle binding response in assay [6] is 113% (inactive). Also, the inhibition in assay [7] is 4.27% (inactive); in assay [11], 7.87% (inactive); in assay [15], 2% (inactive). Further, in assay [8], the superoxide response (% of plate) is 92.1% (inactive). Further, the aptamer binding inhibition in [9] was -1% (inactive). Further, the results for the response in assay [10] and in assay [12] were 8.89% (inactive) and 4.22% (inactive), respectively. The binding (% of control) in assay [13] is 83.4% (inactive). In addition, the efflux inhibition (fraction of control) in assay [14] was -0.175 (inactive). For the same molecule, the differentiation response in assay [16] was -10.4% (inactive).
Molecule `CCCCC[C@H](O)/C=C/[C@@H]1[C@@H](C/C=C\CCCC(=O)O)[C@H]2CO[C@@H]1C2` displayed a double positive events in assay [6] of 59%. Further, the vesicle binding response in assay [6] is 192% (inactive). The inhibition in [7] was -8.78% (inactive); in assay [11], 1.57% (inactive); in assay [15], -1% (inactive). Moreover, in [8], the superoxide response (% of plate) is 110% (inactive). Moreover, in [9], the aptamer binding inhibition was -1% (inactive). The results for the response in assay [10] and in assay [12] were -18.1% (inactive) and -0.38% (inactive), respectively. Further, the binding (% of control) in [13] was 101% (inactive). Moreover, in [14], the efflux inhibition (fraction of control) is 0.08 (inactive). In addition, the differentiation response in assay [16] is -10.9% (inactive).
`COc1ccc(C(=O)[C@H]2[C@H]3C(=O)N(c4ccccc4)C(=O)[C@H]3C3C=CC=NN32)cc1` (some centres not stated) displayed a double positive events in assay [6] of 62.9%. In [6], the vesicle binding response is 227% (inactive). The figures for the inhibition in assay [7], in [11] and in assay [15] were -7.79% (inactive), 28.5% (inactive) and -9% (inactive), respectively. Moreover, the superoxide response (% of plate) in assay [8] is 96.9% (inactive). In assay [9], the aptamer binding inhibition was 3% (inactive). Besides, the response in assay [10] was 0.22% (inactive); in [12], -6.05% (inactive). For the same molecule, the binding (% of control) in assay [13] is 99.8% (inactive). In [14], the efflux inhibition (fraction of control) was 0.01 (inactive). In addition, in assay [16], the differentiation response was -8.96% (inactive).
